The record followed here is PubChem BioAssay (NCATS).

The target in experiment [1] is DNA repair nuclease/redox regulator APEX1 (Homo sapiens) (UniProt P27695). The experiment in a line: qHTS Validation Assay for Inhibitors of the Human Apurinic/apyrimidinic Endonuclease 1 (APE1) (AID 1705;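 also: TAMRA fluorescence gain over two minutes as APE1 cuts a quenched THF abasic duplex; series mostly up to about 57 µM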). The procedure, abridged: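 Substrate: 50 nM final fluorophore/quencher THF-abasic duplex. Enzyme preincubated with compounds 15 min, RT. Progress derived from fluorescence difference, third minus first kinetic read.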
(qHTS replaces the single test concentration by a dilution series.)

Experiment [2] in a line: Counterscreen for APE1 Inhibitors: Fluorescent Dye Displacement Validation Assay (AID 1707). The procedure, abridged: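 Thiazole Orange displacement from dsDNA: 250 nM ThO with 50 nM TAMRA-labelled abasic-site (tetrahydrofuran) duplex in 50 mM Tris-HCl pH7.5, 50mM NaCl, 2 mM MgCl2, 0.01% Tween-20. Loss of endpoint fluorescence (ex 480 nm, em 540 nm) flags DNA binders.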

The nature of experiment [3]: qHTS for differential inhibitors of proliferation of Plasmodium falciparum line 7G8 (AID 1815).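 Also: parasite growth measured after three days of incubation.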 Also: potency is read from the fitted curve at half-maximal effect.
A short description of experiment [4]: qHTS for differential inhibitors of proliferation of Plasmodium falciparum line GB4 (AID 1816).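 Also: parasite growth measured after 72 h incubation.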 Also: potency is read from the fitted curve at half-maximal effect. The settings on record: Potency: Plasmodium falciparum GB4 proliferation inhibition.
The nature of experiment [5]: qHTS for differential inhibitors of proliferation of Plasmodium falciparum line 3D7 (AID 1876). Also: potency is read from the fitted curve at half-maximal effect.
Experiment [6] is described as follows: qHTS for differential inhibitors of proliferation of Plasmodium falciparum line D10 (AID 1877).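 Also: parasites grown with compound for 72 h before DNA staining.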 Also: potency is read from the fitted curve at half-maximal effect.
Experiment [7] can be described thus: qHTS for differential inhibitors of proliferation of Plasmodium falciparum line Dd2 (AID 1882). Also: nearly all actives have a fitted effect of over 65% in size. Also: potency is read from the fitted curve at half-maximal effect. As to conditions: Potency: Plasmodium falciparum Dd2 proliferation inhibition. The procedure, abridged: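 SYBR Green I DNA fluorescence read-out, ex 485/em 535 nm. Signals were normalized to 0.29 uM artemisinin and DMSO wells, then corrected using vehicle-only plates flanking each stack. Parasite growth ran 72 h in erythrocytes before lysis.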

A short description of experiment [8]: qHTS for differential inhibitors of proliferation of Plasmodium falciparum line W2 (AID 1883).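 Also: parasites grown with compound for 72 h before lysis and staining.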 Also: potency is read from the fitted curve at half-maximal effect. The settings on record: Potency: Plasmodium falciparum W2 proliferation inhibition.
Experiment [9] can be described thus: qHTS for differential inhibitors of proliferation of Plasmodium falciparum line HB3 (AID 1886).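 Also: parasites grown with compound for 72 h before SYBR Green readout.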 Also: potency is read from the fitted curve at half-maximal effect. As to conditions: Potency: Plasmodium falciparum HB3 proliferation inhibition.
In experiment [10] the target is ATP-dependent DNA helicase Q1 (Homo sapiens) (UniProt P46063). As to the kind of experiment: qHTS Validation Assay for Inhibitors of RecQ-Like Dna Helicase 1 (RECQ1) (AID 2353). The procedure, abridged: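 50 nM RECQ1T1 preincubated 15 min with compound in Tris pH 8.0 buffer with MgCl2, DTT, Tween-20 and 2.5 ug/ml poly(dI-dC); started with 200 nM TAMRA/BHQ-2 forked duplex and 2 mM ATP. Unwinding read as fluorescence (525/598 nm), two reads 2 h apart.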

The nature of experiment [11]: Cytometric Cell-Based qHTS for Inhibitors of the mTORC1 Signaling Pathway in MEF (Tsc2-/-, p53-/-) Cells (AID 2660).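 Also: percent of cells above a phospho-rpS6 to PI ratio cutoff in each well; series mostly up to about 38 µM.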 The procedure, abridged: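 Readout: Alexa-488 phospho-rpS6 (Ser235/236) intensity divided by PI intensity, thresholded against 7.5 nM rapamycin wells and reported as % positive cells. PI cell count served as the viability measure. Compound exposure was 24 hrs at 37 degree Celsius.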

Experiment [12] in a line: High Content Imaging Cell-Based qHTS for Inhibitors of the mTORC1 Signaling Pathway in MEF (Tsc2-/-, p53-/-) Cells (AID 2666).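 Also: percent of cells scored positive for phospho-rpS6 Ser235/236 immunostaining by imaging.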 The procedure, abridged:
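Phospho-rpS6 (Ser235/236) immunofluorescence, normalized and scored as % positive cells using rapamycin and DMSO controls, was read in empty-vector Tsc2-/-, p53-/- MEFs after 24 h compound exposure at 37 C; propidium iodide counted cells.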

Experiment [13] is described as follows: High Content Imaging Cell-Based qHTS for Inhibitors of the mTORC1 Signaling Pathway in MEF Cells (AID 2667).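 Also: Tsc2-/- p53-/- MEFs stably re-expressing wild-type Tsc2 exposed 24 h; series mostly up to about 38 µM.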 The procedure, abridged:
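WT MEFs (Tsc2-/-, p53-/- re-expressing Tsc2), in DMEM + 10% FBS, were treated with compound for 24 h at 37 C. Cells were then fixed and stained for phospho-rpS6 Ser235/236 with propidium iodide as cell count. Values are % positive cells, with thresholds set against rapamycin-treated cells.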

Experiment [14] concerns the target Ferritin light chain (Equus caballus) (UniProt P02791). As to the kind of experiment: qHTS Validation Assay for Identification of Novel General Anesthetics (AID 2323). Also: series mostly up to about 77 µM. The procedure, abridged: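 Normalized fluorescence response, scaled between free 1-AMA and 1-AMA/apoferritin complex, fitted to a four-parameter Hill equation for concentration-effect values. Binding mix: 10 uM horse-spleen apoferritin, 50% saturated 1-AMA in PBS; read 380/535 nm after 10 min.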

A short description of experiment [15]: qHTS Assay for Modulators of Human Peripheral Myelin Protein 22 (PMP22) Expression/Activity (AID 1967; active = well fitted curve in the direction sought with a large enough effect in the signal ratio; the % refers to the signal ratio). The procedure, abridged:
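Engineered MSC80 cells, Pmp22-promoter green and EF-alpha red luciferase reporters; 24h compound treatment at 37 °C. Concentration-response fits on green, red and ratio signals, each overlap-corrected, with %Activity normalized to untreated wells.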

For experiment [16], the target named is RecQ-like DNA helicase BLM (Homo sapiens) (UniProt P54132). As to the kind of experiment: qHTS Validation Assay for Inhibitors of Bloom's syndrome helicase (BLM) (AID 2364). The procedure, abridged: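 50 nM BLM preincubated 15 min at room temperature with compound in pH 8.0 Tris buffer containing 2.5 ug/ml poly(dI-dC); started with 200 nM TAMRA/BHQ-2 forked duplex and 2 mM ATP (final). Unwinding read as TAMRA fluorescence increase, two reads 2 h apart.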

Inconclusive results are not listed. Calls of active or inactive are those of the source. Unless noted, calls follow the shape of the dose curve; as a rule, active = well fitted curve in the direction sought with a large enough effect; inconclusive = small, poorly fitted or top-dose-only effect, or another doubt; inactive = no such curve, though single readings can be large; an effect the other way counts as inactive or inconclusive.

Ferritin light chain (Equus caballus), sequence (P02791 2-175 limits assumed): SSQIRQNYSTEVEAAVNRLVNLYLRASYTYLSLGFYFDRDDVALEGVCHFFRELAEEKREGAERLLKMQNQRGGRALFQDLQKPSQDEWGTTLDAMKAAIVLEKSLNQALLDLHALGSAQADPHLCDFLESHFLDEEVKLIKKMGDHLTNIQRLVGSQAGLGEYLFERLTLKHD
ATP-dependent DNA helicase Q1 (Homo sapiens), sequence (P46063 whole entry, looked up): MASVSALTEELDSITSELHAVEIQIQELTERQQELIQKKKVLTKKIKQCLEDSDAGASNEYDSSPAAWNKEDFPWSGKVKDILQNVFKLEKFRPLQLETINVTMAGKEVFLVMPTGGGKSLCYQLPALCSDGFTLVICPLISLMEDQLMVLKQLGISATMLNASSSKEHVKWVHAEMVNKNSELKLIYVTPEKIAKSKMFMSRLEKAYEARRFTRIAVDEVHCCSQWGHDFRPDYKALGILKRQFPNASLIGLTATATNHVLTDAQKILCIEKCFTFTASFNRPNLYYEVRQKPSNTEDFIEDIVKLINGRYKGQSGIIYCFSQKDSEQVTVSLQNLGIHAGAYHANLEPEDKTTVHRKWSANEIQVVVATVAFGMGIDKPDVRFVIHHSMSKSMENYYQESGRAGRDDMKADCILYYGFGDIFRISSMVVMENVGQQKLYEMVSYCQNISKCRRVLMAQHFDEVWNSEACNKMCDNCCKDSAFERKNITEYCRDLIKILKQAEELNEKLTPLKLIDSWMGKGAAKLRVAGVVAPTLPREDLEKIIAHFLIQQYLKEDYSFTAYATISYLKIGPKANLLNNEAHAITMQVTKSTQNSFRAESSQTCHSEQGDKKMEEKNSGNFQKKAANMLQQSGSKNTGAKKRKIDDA
DNA repair nuclease/redox regulator APEX1 (Homo sapiens), sequence (P27695 whole entry, looked up): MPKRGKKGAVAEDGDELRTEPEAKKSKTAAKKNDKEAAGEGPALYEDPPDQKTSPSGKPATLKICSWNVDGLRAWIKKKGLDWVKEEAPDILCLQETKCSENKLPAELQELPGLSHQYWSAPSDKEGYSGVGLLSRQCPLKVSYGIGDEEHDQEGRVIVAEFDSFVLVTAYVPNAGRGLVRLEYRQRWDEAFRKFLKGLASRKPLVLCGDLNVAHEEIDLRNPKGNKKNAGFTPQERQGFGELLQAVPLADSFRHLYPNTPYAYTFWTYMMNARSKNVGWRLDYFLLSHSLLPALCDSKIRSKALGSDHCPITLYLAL
RecQ-like DNA helicase BLM (Homo sapiens), sequence (P54132 whole entry, looked up): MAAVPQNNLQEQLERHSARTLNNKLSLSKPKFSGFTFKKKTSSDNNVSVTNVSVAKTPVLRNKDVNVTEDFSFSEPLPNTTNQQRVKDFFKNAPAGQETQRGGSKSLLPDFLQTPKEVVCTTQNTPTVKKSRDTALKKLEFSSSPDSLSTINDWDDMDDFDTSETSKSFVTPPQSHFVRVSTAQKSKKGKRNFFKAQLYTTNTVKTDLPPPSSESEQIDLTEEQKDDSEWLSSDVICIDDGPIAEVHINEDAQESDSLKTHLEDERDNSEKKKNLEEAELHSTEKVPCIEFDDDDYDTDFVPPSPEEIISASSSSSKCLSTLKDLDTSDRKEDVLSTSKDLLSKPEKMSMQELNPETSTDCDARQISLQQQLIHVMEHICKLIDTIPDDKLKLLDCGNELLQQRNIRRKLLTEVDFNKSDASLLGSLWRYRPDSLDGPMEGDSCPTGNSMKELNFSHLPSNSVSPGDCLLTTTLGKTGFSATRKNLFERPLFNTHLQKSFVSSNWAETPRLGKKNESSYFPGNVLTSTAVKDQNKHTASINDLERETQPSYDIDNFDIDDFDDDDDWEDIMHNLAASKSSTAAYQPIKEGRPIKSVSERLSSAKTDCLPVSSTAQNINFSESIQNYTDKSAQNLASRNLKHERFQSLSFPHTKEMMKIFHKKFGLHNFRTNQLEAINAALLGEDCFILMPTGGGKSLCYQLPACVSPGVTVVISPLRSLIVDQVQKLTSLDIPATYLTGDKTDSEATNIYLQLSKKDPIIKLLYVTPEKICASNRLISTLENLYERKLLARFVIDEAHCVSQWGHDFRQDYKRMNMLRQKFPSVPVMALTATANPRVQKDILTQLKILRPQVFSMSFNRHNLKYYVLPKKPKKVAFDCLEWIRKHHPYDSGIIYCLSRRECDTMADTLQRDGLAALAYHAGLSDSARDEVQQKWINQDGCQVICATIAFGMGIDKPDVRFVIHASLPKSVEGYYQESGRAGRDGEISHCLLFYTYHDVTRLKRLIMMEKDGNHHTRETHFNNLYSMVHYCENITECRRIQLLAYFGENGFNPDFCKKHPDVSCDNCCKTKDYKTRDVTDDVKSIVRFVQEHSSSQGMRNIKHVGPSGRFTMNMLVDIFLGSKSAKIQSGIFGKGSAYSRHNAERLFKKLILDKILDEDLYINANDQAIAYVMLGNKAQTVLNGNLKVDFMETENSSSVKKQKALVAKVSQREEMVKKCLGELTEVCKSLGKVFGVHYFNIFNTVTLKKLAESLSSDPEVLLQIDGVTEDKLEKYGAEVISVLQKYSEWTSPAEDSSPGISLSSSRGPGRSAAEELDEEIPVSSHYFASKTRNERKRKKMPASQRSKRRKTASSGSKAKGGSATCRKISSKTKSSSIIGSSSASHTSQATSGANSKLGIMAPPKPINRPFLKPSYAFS

For the compound `Fc1ccc(C(OCCCc2cnc[nH]2)c2ccc(F)cc2)cc1`, the Potency entry in experiment [1], in experiment [2], in experiment [10], in experiment [12] and in [13] was “inactive” in each case. Moreover, the Potency was 1.58 µM (active) in experiment [3]; 1.26 µM (active) in experiment [4]; 1.26 µM (active) in experiment [5]; 5.01 µM (active) in [6]; 8.91 µM (active) in experiment [7]; 0.794 µM (active) in experiment [8]. Moreover, in [9], the Potency is 2.51 µM (active). In experiment [11], the compound was classed as inactive.
Turning to `O=C1NC(O)=NC1(c1ccccc1)c1ccccc1`, the Potency result in experiment [1], in experiment [2], in experiment [3], in [4], in experiment [5] and in experiment [6] was “inactive” each time. Moreover, the Potency result in experiment [7], in experiment [8], in experiment [9], in experiment [14], in experiment [10] and in experiment [12] was “inactive” each time. Moreover, the Potency entry in [13] was “inactive”. The result in experiment [11] was inactive.
Consider `O=C(O)c1cc(=O)c2c(Cl)cc(Cl)cc2[nH]1`, for which the Potency entry in experiment [1], in [2], in experiment [3], in [4], in experiment [5] and in experiment [6] was “inactive” throughout. Moreover, the Potency entry in [7], in experiment [8], in experiment [9], in [14], in [10] and in experiment [12] was “inactive” in each case. Besides, in experiment [13], the Potency result is “inactive”. Moreover, the outcome in experiment [15] and in experiment [11] was inactive.
Regarding `CC12C(=O)OC(=O)C1(C)C1CCC2O1` (stereo unspecified), the Potency entry in experiment [1], in [2], in experiment [14] and in experiment [10] was “inactive” each time. The Potency in experiment [3] is 3.98 µM (active); in [4] it was 4.47 µM (active); in [5], 3.16 µM (active); in experiment [6] it was 2.24 µM (active); in [7], 4.47 µM (active); in experiment [8] it was 2.51 µM (active). The Potency in experiment [9] was 3.98 µM (active).
Regarding `NC(CCCP(=O)(O)O)C(=O)O` (stereo unspecified), the Potency result in [1], in experiment [2], in [3], in experiment [4], in experiment [5] and in experiment [6] was “inactive” each time. Also, the Potency result in [7], in experiment [8], in experiment [9], in experiment [14], in [10] and in [12] was “inactive” each time. Moreover, the Potency result in experiment [13] was “inactive”. For the same compound, the compound was classed as inactive in experiment [11].
With `CN1CCc2ccccc2Cc2[nH]c3ccccc3c2CC1`, the Potency result in [1], in [2], in experiment [14], in [10], in experiment [12] and in [13] was “inactive” each time. Also, the Potency was 7.08 µM (active) in experiment [3]; 10 µM (active) in experiment [4]; 7.08 µM (active) in experiment [5]; 12.6 µM (active) in experiment [6]; 12.6 µM (active) in [7]; 5.62 µM (active) in experiment [8]. Besides, in experiment [9], the Potency is 10 µM (active). For the same compound, the outcome in experiment [11] was inactive.
`O=C(O)c1cc(=O)c2ccccc2[nH]1`: the Potency result in experiment [1], in experiment [2], in [3], in [4], in experiment [5] and in experiment [6] was “inactive” throughout. Also, the Potency entry in experiment [7], in experiment [8], in experiment [9], in [14], in experiment [10] and in experiment [16] was “inactive” throughout. The Potency entry in experiment [12] and in [13] was “inactive” in each case. Further, the call in experiment [15] and in experiment [11] was inactive.
In the case of `O=C(O)CNC(=O)C(CS)Cc1ccccc1` (stereo unspecified), the Potency entry in experiment [1], in experiment [2], in experiment [3], in [4], in experiment [5] and in experiment [6] was “inactive” each time. Also, the Potency result in experiment [7], in experiment [8], in experiment [9], in experiment [14], in experiment [10] and in experiment [12] was “inactive” in each case. The Potency entry in [13] is “inactive”. The compound was called inactive in experiment [15] and in [11].
With `CC(COc1ccc(/C=C/c2ccccc2)cc1)[N+](C)(C)C` (stereo unspecified), the Potency entry in experiment [1], in experiment [2], in experiment [14], in [10], in experiment [16] and in experiment [12] was “inactive” in each case. The Potency is 7.08 µM (active) in experiment [3]; 2.24 µM (active) in experiment [4]; 1.26 µM (active) in experiment [5]; 2.24 µM (active) in [6]; 5.01 µM (active) in [7]; 2.82 µM (active) in experiment [8]. Further, in [9], the Potency was 2 µM (active). Also, in experiment [11], the outcome was inactive.
